Measurements as given in PubChem BioAssay (EPA / NIEHS).
Activity calls are given as the source filed them. Rule for the calls: active = hit-call score of the fitted dose curve at least 0.9, where 1 is the maximum; inactive = score below 0.9.

How the values were obtained:
Settings in all cases: mRNA level, 48 h; actives raise or lower the signal
[1] = read-out: flavin-containing dimethylaniline monooxygenases 3 (FMO3), FMO3 (gene 2328); experiment: LTEA_HepaRG_FMO3: Life Technologies and Expression Analysis (LTEA) Assay for flavin-containing dimethylaniline monooxygenases 3 (FMO3) using HepaRG (AID 2283453)
Summary of the method: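 FMO3 transcript quantified by TaqMan qRT-PCR against three housekeeping genes after 48 h chemical exposure of HepaRG cells. Eight-point half-log series, top 100 uM, 0.5% DMSO vehicle; phenobarbital 1mM induction control; up- or down-regulation fitted.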

[2] = read-out: Cytochrome P450 (CYP1A1), CYP1A1 (gene 1543); experiment: LTEA_HepaRG_CYP1A1: Life Technologies and Expression Analysis (LTEA) Assay for Cytochrome P450 (CYP1A1) using HepaRG (AID 2283454)
Summary of the method: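 Differentiated human HepaRG cells, after 48 h plating, exposed in duplicate for 48 h in serum-free induction medium to 8 half-log concentrations up to 100 uM in 0.5% DMSO. CYP1A1 mRNA by qRT-PCR, normalized to ACTB/GAPDH/POLR2A; bidirectional fit versus DMSO.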

[3] = read-out: CFLAR gene, CFLAR (gene 8837); experiment: LTEA_HepaRG_CFLAR: Life Technologies and Expression Analysis (LTEA) Assay for CFLAR gene using HepaRG (AID 2283455)
Summary of the method: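 Transcript level by qRT-PCR (normalized to ACTB, GAPDH and POLR2A) after 48 h chemical exposure of HepaRG cells, top concentration 100 uM with half-log steps, 0.5% DMSO vehicle, duplicates; fitted bidirectionally against DMSO baseline.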

[4] = read-out: Forkhead box O1 (FOXO1), FOXO1 (gene 2308); experiment: LTEA_HepaRG_FOXO1: Life Technologies and Expression Analysis (LTEA) Assay for Forkhead box O1 (FOXO1) using HepaRG (AID 2283456)
Summary of the method: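 FOXO1 transcript quantified by qRT-PCR after 48 h chemical exposure (top 100 uM, half-log steps, 0.5% DMSO) of HepaRG cells, housekeeping-normalized (ACTB/GAPDH/POLR2A). Changes fitted in both directions relative to vehicle.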

[5] = read-out: growth arrest and DNA damage 45 (GADD45A), GADD45A (gene 1647); experiment: LTEA_HepaRG_GADD45A: Life Technologies and Expression Analysis (LTEA) Assay for growth arrest and DNA damage 45 (GADD45A) using HepaRG (AID 2283458)
Summary of the method: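 Transcript induction or loss, quantified by TaqMan qRT-PCR against three housekeeping genes, is the read-out. HepaRG cells received chemicals for 48 h across eight half-log concentrations from 100 uM in 0.5% DMSO; gain and loss fitted relative to DMSO.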

[6] = read-out: Forkhead box O3 (FOXO3), FOXO3 (gene 2309); experiment: LTEA_HepaRG_FOXO3: Life Technologies and Expression Analysis (LTEA) Assay for Forkhead box O3 (FOXO3) using HepaRG (AID 2283459)
Summary of the method: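 FOXO3 transcript measured by qRT-PCR (normalized to ACTB, GAPDH, POLR2A) after 48 h exposure of HepaRG cells in serum-free induction medium. Duplicates, eight half-log concentrations up to 100 uM, 0.5% DMSO; gain or loss fitted against DMSO.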

[7] = read-out: ABC Transporter (ABCB1), ABCB1 (gene 5243); experiment: LTEA_HepaRG_ABCB1: Life Technologies and Expression Analysis (LTEA) Assay for ABC Transporter (ABCB1) using HepaRG (AID 2283460)
Summary of the method: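 ABCB1 transcript level measured by TaqMan qRT-PCR against three housekeeping genes after 48 h chemical exposure of differentiated HepaRG cells. Top concentration 100 uM, half-log steps, eight points, 0.5% DMSO vehicle; bidirectional fit relative to DMSO.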

[8] = read-out: growth arrest and DNA damage 45 (GADD45B), GADD45B (gene 4616); experiment: LTEA_HepaRG_GADD45B: Life Technologies and Expression Analysis (LTEA) Assay for growth arrest and DNA damage 45 (GADD45B) using HepaRG (AID 2283461)
Summary of the method: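 Differentiated human HepaRG cells in serum-free induction medium exposed 48 h in duplicate to eight concentrations, top 100 uM, half-log steps, 0.5% DMSO. GADD45B mRNA by TaqMan qRT-PCR, normalized to ACTB, GAPDH, POLR2A; bidirectional fit versus DMSO.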

[9] = read-out: ABC Transporter (ABCC3), ABCC3 (gene 8714); experiment: LTEA_HepaRG_ABCC3: Life Technologies and Expression Analysis (LTEA) Assay for ABC Transporter (ABCC3) using HepaRG (AID 2283462)
Summary of the method: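 Differentiated human HepaRG cells exposed 48 h in serum-free induction medium, 0.5% DMSO vehicle, 8-point half-log series to 100 uM in duplicate. ABCC3 mRNA by qRT-PCR, normalised to ACTB, GAPDH, POLR2A; bidirectional fit vs DMSO.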

[10] = read-out: ABC Transporter (ABCB11), ABCB11 (gene 8647); experiment: LTEA_HepaRG_ABCB11: Life Technologies and Expression Analysis (LTEA) Assay for ABC Transporter (ABCB11) using HepaRG (AID 2283463)
Summary of the method: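 ABCB11 transcript levels quantified by TaqMan qRT-PCR against three housekeeping genes after 48 h chemical exposure of HepaRG cultures. Concentrations up to 100 uM in half-log steps, 0.5% DMSO vehicle; both induction and suppression scored.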

[11] = read-out: ABC Transporter (ABCC2), ABCC2 (gene 1244); experiment: LTEA_HepaRG_ABCC2: Life Technologies and Expression Analysis (LTEA) Assay for ABC Transporter (ABCC2) using HepaRG (AID 2283464)
Summary of the method: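 Differentiated HepaRG cells in serum-free induction medium exposed 48 h to eight half-log concentrations up to 100 uM, 0.5% DMSO, in duplicate. ABCC2 mRNA measured by qRT-PCR (TaqMan, Fluidigm), normalized to ACTB, GAPDH and POLR2A. Fitted in both directions against DMSO.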

[12] = read-out: Broad substrate specificity ATP-binding cassette transporter ABCG2 (Homo sapiens) (UniProt Q9UNQ0); experiment: LTEA_HepaRG_ABCG2: Life Technologies and Expression Analysis (LTEA) Assay for ABC Transporter (ABCG2) using HepaRG (AID 2283465)
Summary of the method: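 ABCG2 transcript was quantified by TaqMan qRT-PCR against three housekeeping genes in HepaRG cells. Cells were treated in duplicate for 48 h across an 8-point half-log series up to 100 uM, with 0.5% DMSO vehicle. Gain or loss versus DMSO was fit.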

[13] = read-out: ATP-citrate lyase (ACLY), ACLY (gene 47); experiment: LTEA_HepaRG_ACLY: Life Technologies and Expression Analysis (LTEA) Assay for ATP-citrate lyase (ACLY) using HepaRG (AID 2283466)
Summary of the method: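 ACLY mRNA quantified by qRT-PCR on Fluidigm arrays against three housekeeping genes, after 48 h chemical treatment of HepaRG cells (top concentration 100 uM, half-log steps, 0.5% DMSO vehicle). Up- or down-regulation fitted relative to DMSO.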

[14] = read-out: Peroxisomal acyl-coenzyme A oxidase 1 (ACOX1) gene, ACOX1 (gene 51); experiment: LTEA_HepaRG_ACOX1: Life Technologies and Expression Analysis (LTEA) Assay for Peroxisomal acyl-coenzyme A oxidase 1 (ACOX1) gene using HepaRG (AID 2283467)
Summary of the method: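 ACOX1 transcript levels were quantified by TaqMan qRT-PCR against three housekeeping genes after 48 h chemical exposure of differentiated human HepaRG cells. Exposure used eight half-log steps topping at 100 uM, 0.5% DMSO vehicle, in duplicate. Bidirectional curve fits were made relative to DMSO.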

[15] = read-out: Alkaline Phosphatase, Placental (ALPP) gene, ALPP (gene 250); experiment: LTEA_HepaRG_ALPP: Life Technologies and Expression Analysis (LTEA) Assay for Alkaline Phosphatase, Placental (ALPP) gene using HepaRG (AID 2283468)
Summary of the method: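 HepaRG cells plated 48 h, then exposed in duplicate for 48 h in serum-free induction medium to 8-point half-log series from 100 uM in 0.5% DMSO. ALPP mRNA by TaqMan qRT-PCR, normalized to ACTB/GAPDH/POLR2A; bidirectional fit versus DMSO.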

[16] = read-out: Bcl-2 (BAD) gene, BAD (gene 572); experiment: LTEA_HepaRG_BAD: Life Technologies and Expression Analysis (LTEA) Assay for Bcl-2 (BAD) gene using HepaRG (AID 2283469)
Summary of the method: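 Read-out: qRT-PCR of BAD mRNA, normalized to three housekeeping genes. Human HepaRG cultures got 48 h chemical exposure in 0.5% DMSO, duplicate eight-point half-log series topping at 100 uM. Gain or loss of signal fitted versus DMSO vehicle.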

[17] = read-out: Bcl-2 (BAX) gene, BAX (gene 581); experiment: LTEA_HepaRG_BAX: Life Technologies and Expression Analysis (LTEA) Assay for Bcl-2 (BAX) gene using HepaRG (AID 2283470)
Summary of the method: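 Cells were thawed, plated for 48 h, moved to serum-free induction medium and dosed for 48 h (highest concentration 100 uM, half-log steps, 0.5% DMSO). Total RNA was then analysed for BAX expression by qRT-PCR.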

[18] = read-out: adenosine kinase (ADK) gene, ADK (gene 132); experiment: LTEA_HepaRG_ADK: Life Technologies and Expression Analysis (LTEA) Assay for adenosine kinase (ADK) gene using HepaRG (AID 2283471)
Summary of the method: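 Read-out is ADK transcript level measured by qRT-PCR and normalised to three housekeeping genes. Cells are human HepaRG, dosed for 48 h at up to 100 uM in 0.5% DMSO. Gain or loss of signal is fitted against DMSO controls.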

[19] = read-out: Alpha-fetoprotein (AFP) gene, AFP (gene 174); experiment: LTEA_HepaRG_AFP: Life Technologies and Expression Analysis (LTEA) Assay for Alpha-fetoprotein (AFP) gene using HepaRG (AID 2283472)
Summary of the method: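 Chemicals were tested on differentiated HepaRG cells for 48 hours at eight concentrations up to 100 uM, with 0.5% DMSO as vehicle. AFP expression was then quantified by qRT-PCR and analyzed for gain or loss relative to DMSO.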

Measured: AC50

Sequence of Broad substrate specificity ATP-binding cassette transporter ABCG2 (Homo sapiens) (Q9UNQ0 whole entry, looked up): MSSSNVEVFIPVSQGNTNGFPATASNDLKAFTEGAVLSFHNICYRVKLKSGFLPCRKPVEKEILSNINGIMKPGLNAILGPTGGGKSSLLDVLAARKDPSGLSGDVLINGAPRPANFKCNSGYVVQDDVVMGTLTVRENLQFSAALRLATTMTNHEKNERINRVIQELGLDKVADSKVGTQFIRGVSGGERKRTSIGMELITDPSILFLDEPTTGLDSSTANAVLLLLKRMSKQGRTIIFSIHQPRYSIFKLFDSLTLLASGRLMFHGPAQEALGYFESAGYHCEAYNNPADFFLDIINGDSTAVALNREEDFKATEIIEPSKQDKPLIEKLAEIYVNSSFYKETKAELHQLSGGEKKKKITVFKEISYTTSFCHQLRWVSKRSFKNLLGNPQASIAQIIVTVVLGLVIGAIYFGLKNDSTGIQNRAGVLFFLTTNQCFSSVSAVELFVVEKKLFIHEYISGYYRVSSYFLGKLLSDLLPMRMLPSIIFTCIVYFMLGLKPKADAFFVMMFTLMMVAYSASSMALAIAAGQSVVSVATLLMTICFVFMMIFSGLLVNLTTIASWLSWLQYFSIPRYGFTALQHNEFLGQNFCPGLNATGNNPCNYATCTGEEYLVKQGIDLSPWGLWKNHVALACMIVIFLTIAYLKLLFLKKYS

CCOC1Oc2ccc(OS(C)(=O)=O)cc2C1(C)C (configuration not stated)
active: [1] 78.3 µM | [2] 50 µM | [4] 50 µM | [5] 89.7 µM | [7] 35.2 µM | [9] 66.7 µM | [10] 73 µM | [12] 28.2 µM | [13] 82.6 µM | [14] 60.8 µM | [15] 43.6 µM | [19] 72.3 µM
inactive: [3] | [6] | [8] | [11] | [16] | [17] | [18]

CC[C@H](C)[C@H]1O[C@]2(C=C[C@@H]1C)C[C@@H]1C[C@@H](C/C=C(\C)[C@@H](O[C@H]3C[C@H](OC)[C@@H](O[C@H]4C[C@H](OC)[C@@H](O)[C@H](C)O4)[C@H](C)O3)[C@@H](C)/C=C/C=C3\CO[C@@H]4[C@H](O)C(C)=C[C@@H](C(=O)O1)[C@]34O)O2 (tested in a mixture with another compound)
active: [1] 14 µM | [2] 0.361 µM | [3] 30.2 µM | [4] 17.5 µM | [7] 55.2 µM | [8] 7.13 µM | [9] 46.5 µM | [10] 15.8 µM | [11] 30.2 µM | [12] 13.7 µM | [13] 52.2 µM | [14] 30.2 µM | [15] 9.57 µM | [17] 7.73 µM
inactive: [5] | [6] | [16] | [18] | [19]

CCCN(CCOc1c(Cl)cc(Cl)cc1Cl)C(=O)n1ccnc1
active: [1] 33 µM | [2] 2.56 µM | [3] 85.2 µM | [4] 88.7 µM | [5] 45.8 µM | [7] 3.22 µM | [10] 25.5 µM | [11] 84.8 µM | [12] 10.8 µM | [13] 12.5 µM | [14] 50 µM | [15] 35.6 µM | [17] 50 µM | [19] 22.5 µM
inactive: [6] | [8] | [9] | [16] | [18]

CCC(C)Nc1c([N+](=O)[O-])cc(C(C)(C)C)cc1[N+](=O)[O-] (configuration not stated)
active: [2] 12.9 µM | [7] 13 µM | [11] 17.8 µM | [12] 22 µM | [19] 50 µM
inactive: all other assays above

Cc1[nH]c(=O)n(C(C)(C)C)c(=O)c1Cl
active: [2] 24.1 µM | [6] 50 µM
inactive: all other assays above

O=C(NC(=O)c1c(F)cccc1F)Nc1ccc(OC(F)(F)C(F)OC(F)(F)F)c(Cl)c1 (configuration not stated)
active: [2] 21.2 µM | [13] 25 µM
inactive: all other assays above

O=C1c2ccccc2C(=O)N1SC(Cl)(Cl)Cl
inactive: all assays above

CNC(=O)Oc1cccc(N=CN(C)C)c1
active: [2] 50.2 µM
inactive: all other assays above

CNC(=O)Oc1ccccc1OC(C)C
not listed: [13] | [15]
inactive: all other assays above

CN1CSC(=S)N(C)C1
active: [2] 28.4 µM
inactive: all other assays above

OCCOc1ccccc1
active: [2] 35.1 µM
inactive: all other assays above
